In PubChem BioAssay AID687012 (National Center for Advancing Translational Sciences (NCATS), 2013):
Calls of active or inactive are those of the source.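 The calls were made as follows: active = significant rise in the time treated SMA model mouse pups take to turn upright when laid on their backs; inactive = no significant rise in righting time.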

Assay: Extended Characterization of SMN2 Inhibitors: Righting Time Studies
Conditions: SMNdelta7 SMA mice, 50 mg/kg ip
Source text: Spinal muscular atrophy (SMA) is caused by insufficient levels of the survival motor neuron protein SMN. The SMN locus on chromosome 5q13 contains two inverted copies of SMN called SMN1 and SMN2 which are 99% identical at the amino acid level. SMN1 is a fully functional protein and SMN2 skips exon 7 90% of the time. Skipping of exon 7 produces non-functional protein product. 10% of the SMN2 protein includes exon 7 and is fully functional. In the SMA disease state, mutations in the SMN1 locus are the cause of the disease state. Because only 10% of SMN2 is of the fully functional form, it is not sufficient to overcome the deficiency produced by the loss of the SMN1 product. A therapy that either increase the amount of SMN2 product made or to increase the inclusion of exon 7 has been proposed for the treatment of SMA. We have previously filed a probe report and have now done further SAR and further characterized the resulting compounds in mice studies. Here we tested the new compound to see if there was an improval in righting time when administered to SMNdelta7 SMA mice. NIH Chemical Genomics Center [NCGC] NIH Molecular Libraries Probe Production centers Network [MLPCN] MLPCN Grant: R03 MH084179 Assay Submitter (PI): Elliot Androphy […]

| Structure (SMILES) | outcome |
| --- | --- |
| O=C(O)C1CCN(c2ncc(-c3ccc4c(c3)OCCCO4)s2)CC1 | active; yes |
